# From PubChem
# An excerpt weighted towards active compounds, which were near 9.8% of everything screened.
# HTT cytoprotect: qHTS Multiplex Assay to Identify Dual Action Probes in a Cell Model of Huntington: Cytoprotection (ATP) | Potency, µM (top dose mostly 56.4 µM), inactives show cytoprotection (ATP increase), hits mostly activators | PC12 HTT-Q103 induced, cytoprotection, ATP luminescence, 40 h | actives 0.14% (n = 230,000) | AID 1471, 2008; active = well fitted curve in the direction sought with a large enough effect; inconclusive = small, poorly fitted or top-dose-only effect, or another doubt; inactive = no such curve, though single readings can be large; an effect the other way counts as inactive or inconclusive; note: potency is the fitted concentration of half-maximal effect; % of control where 0% means no effect; nearly all actives have a fitted effect of over 45% in size
#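 Quantitative HTS on tebufenozide-induced (100 nM) PC12 cells expressing HTTQ103 exon 1–GFP; compounds tested as a concentration series; survival measured via cellular ATP.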
# ALDH1A1 inh: qHTS Assay for Inhibitors of Aldehyde Dehydrogenase 1 (ALDH1A1); Aldehyde dehydrogenase 1A1 (Homo sapiens), P00352; Purified ALDH1A1, NADH fluorescence, propionaldehyde substrate; Potency, µM (top dose mostly 75.3 µM), without a hit: top-dose activity, negative = inhibition, hits mostly inhibitors; actives 7.3% (n = 220,000); AID 1030, 2008;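 note: potency is the fitted concentration of half-maximal effect; plate controls were no enzyme wells and a reference inhibitor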
# HPGD block: qHTS Assay for Inhibitors of HPGD (15-Hydroxyprostaglandin Dehydrogenase); 15-hydroxyprostaglandin dehydrogenase [NAD(+)] (Homo sapiens), P15428; purified HPGD, NADH fluorescence kinetic, PGE2 substrate; Potency, µM, without a hit: at the top dose activity change, negative = inhibition, hits mostly inhibitors; actives 4.3% (n = 150,000); AID 894, 2007; note: potency is the fitted concentration of half-maximal effect; % is set by controls: 0 for no effect and ±100 for the full control effect
#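 20 nM HPGD preincubated 15 min at room temperature with compound in 50 mM Tris-HCl pH 8, 0.01% Tween 20. Started with 1 mM NAD+ and 30 uM prostaglandin E2; NADH fluorescence (360/450 nm) read 5 times over 30-s intervals, last minus first.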
# CBFb-RUNX1 inh: qHTS Assay for Compounds Blocking the Interaction Between CBF-beta and RUNX1 for the Treatment of Acute Myeloid Leukemia; Runt-related transcription factor 1 (Homo sapiens) + Core-binding factor subunit beta …; Potency, µM (series often up to 59.8 µM), without a hit: at the top dose activity, negative = inhibition, usual class: inhibitors; AlphaScreen CBFb-His/RUNX1-biotin binding, biochemical; 230,000 tested, under 10 active; active = well fitted curve in the direction sought with a large enough effect; inconclusive = small, poorly fitted or top-dose-only effect, or another doubt; inactive = no such curve, though single readings can be large; an effect the other way counts as inactive or inconclusive; note: % of control where 0% means no effect
# Target sequence (Q01196 whole entry, looked up): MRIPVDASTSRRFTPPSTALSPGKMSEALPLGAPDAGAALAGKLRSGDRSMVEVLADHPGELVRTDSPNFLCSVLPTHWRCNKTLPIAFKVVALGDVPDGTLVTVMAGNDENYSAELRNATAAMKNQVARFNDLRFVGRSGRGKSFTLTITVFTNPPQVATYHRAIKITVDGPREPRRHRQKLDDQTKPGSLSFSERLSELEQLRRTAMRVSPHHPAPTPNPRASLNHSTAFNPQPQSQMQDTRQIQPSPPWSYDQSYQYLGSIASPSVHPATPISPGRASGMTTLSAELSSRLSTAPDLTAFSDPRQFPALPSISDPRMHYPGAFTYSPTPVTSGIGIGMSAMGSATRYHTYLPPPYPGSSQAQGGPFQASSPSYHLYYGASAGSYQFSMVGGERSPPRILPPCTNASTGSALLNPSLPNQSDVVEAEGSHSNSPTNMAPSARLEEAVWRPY
# Target sequence (Q13951 whole entry, looked up): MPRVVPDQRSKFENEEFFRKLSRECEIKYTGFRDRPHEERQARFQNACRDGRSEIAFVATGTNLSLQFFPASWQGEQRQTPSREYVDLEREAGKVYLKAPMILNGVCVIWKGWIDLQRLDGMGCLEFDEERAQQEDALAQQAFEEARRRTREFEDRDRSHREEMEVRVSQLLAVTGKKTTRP
#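 Room-temperature protein-protein interaction test with 30 nM each of His-tagged CBF-beta and biotinylated RUNX1, 15 min with compound, then 90 min with nickel plus streptavidin beads. Signal read in AlphaScreen mode.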
# KDM4E inh: qHTS Assay for Inhibitors of Human Jumonji Domain Containing 2E (JMJD2E); actives 1.6% (n = 230,000); Lysine-specific demethylase 4E (Homo sapiens), B2RXH2; JMJD2E catalytic domain, FDH-coupled NADH fluorescence (FDH is formaldehyde dehydrogenase); Potency, µM (titrated, usually from 57.1 µM), for inactives: top-dose activity change, negative = inhibition, hits mostly inhibitors; AID 2147, 2009;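 note: potency is the fitted concentration of half-maximal effect; 0% = wells with enzyme and -100% = buffer wells without enzyme; nearly all actives have a fitted effect of over 50% in size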
# HttQ103 aggreg: qHTS Multiplex Assay to Identify Dual Action Probes in a Cell Model of Huntington: Aggregate Formation (GFP); AID 1688, 2009; Potency, µM (doses to about 46.1 µM), for inactives: top-dose activity change, negative = inhibition, hits mostly inhibitors; actives 1.1% (n = 220,000); PC12 HttQ103-GFP aggregates, Acumen cytometry, 40 h; active = well fitted curve in the direction sought with a large enough effect; inconclusive = small, poorly fitted or top-dose-only effect, or another doubt; inactive = no such curve, though single readings can be large; an effect the other way counts as inactive or inconclusive; note: potency is the fitted concentration of half-maximal effect; % is set by controls: 0 for no effect and ±100 for the full control effect; nearly all actives have a fitted effect of over 60% in size
#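 Quantitative HTS on tebufenozide-induced (100 nM) PC12 cells stably expressing polyQ103 Huntingtin exon 1–GFP. Reduction of bright GFP aggregates, detected by laser scanning cytometry after lysis, identified actives across the titration.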
# Starred values were filed as active, the others as inactive; u = inconclusive; x = no result given; [ ] = remark or other dose. Unless noted, calls come from the whole dose curve; as a rule, active = well fitted inhibition curve with a large enough effect (not every such curve was filed as active); inconclusive = small, poorly fitted or top-dose-only effect, or another doubt; inactive = no such curve, though single readings can be large or run the other way.
SMILES,HTT cytoprotect,ALDH1A1 inh,HPGD block,CBFb-RUNX1 inh,KDM4E inh,HttQ103 aggreg
c1ccc(-c2nn3c(Cn4cnc5ccccc54)nnc3s2)cc1,7%[10 µM],2.2µM*,4.5µM*,0%,7%,-16%
COc1ccc(-c2cc(C3CCN(c4cc(Cl)nc(N)n4)CC3)[nH]n2)cc1,-96%,0%,-15%,-2%,4%,13µM*
CCc1ccc(NC(=O)CC2C(=O)Nc3c2c(=O)n(C)c(=O)n3C)cc1 (stereo unspecified),-35%,100µM*,-19%,1%,2%,-16%
CCn1c(SCC(=O)C(C)(C)C)nnc1-c1ccccn1,-3%,7.1µM*,-15%,0%,10%,-12%
COc1ccc(OC)c(NC(=O)C(=S)NC2CCCCC2)c1,-85%,8.9µM*,x,-1%,-2%,0%[9.22 µM]
C=CCOC(=O)C1=C(C)Nc2nnnn2C1c1cc(OC)ccc1OC (stereo unspecified),-2%,4.5µM*,2%,2%,-8%,9%
CCC1Oc2ccc(C)cc2N(CC(=O)N(Cc2cccnc2)Cc2ccc(C)o2)C1=O (stereo unspecified),-17%[10 µM],3.2µM*,28µM*,2%,-3%,u
O=C(c1cc2cc(Br)ccc2oc1=O)N1CCCC1,-9%,-5%,20µM*,2%,-11%,-6%
CC(C)NC(=O)/C(=C/c1ccco1)c1ccccc1,5%,-6%,-9%,-1%,-2%,14%
COC(=O)c1nn(-c2cccc(C(F)(F)F)c2)c(=O)cc1Sc1ccccn1,0%,12%,-10%,3%,0%,-6%
COc1cccc(NC(=O)CCc2nc(-c3ccccc3F)no2)c1,-11%,0%,-6%,9%,0%,u
COc1ccc(Cn2cnc([N+](=O)[O-])c2)cc1[N+](=O)[O-],-3%[10 µM],u,x,3%,5%,-13%[9.22 µM]
Cc1onc(-c2ccccc2Cl)c1C(=O)N1CCN=C1SCc1cccnc1,1%,4%,-6%,-1%,6%,5%
O=C1/C(=C/c2ccc(O)c([N+](=O)[O-])c2)SC(=S)N1Cc1ccccc1,x,4µM*,x,-23%,-3%,u
Cc1c(C(=O)O)cccc1-c1ccc(/C=C2/NC(=O)N(c3ccccc3)C2=O)o1,28%[10 µM],5.6µM*,x,7%,u,27%[9.22 µM]
CC(=O)c1ccc(NC(=S)NCCc2ccc(S(N)(=O)=O)cc2)cc1,-13%,u,x,2%,-3%,6%
Cn1c(=O)c2c(nc(CN3CCN(C(=O)c4ccco4)CC3)n2Cc2ccc(Cl)cc2)n(C)c1=O,4%,14µM*,-6%,1%,-3%,15%
Cc1ccc(S(=O)(=O)Nc2cccc(N(C)S(C)(=O)=O)c2)cc1[N+](=O)[O-],14%[10 µM],16µM*,x,-6%,0%,-9%[9.22 µM]
CCC(C(=O)Nc1cc(Cl)c(OC)cc1OC)c1ccccc1 (stereo unspecified),17%,20µM*,x,3%,-8%,-12%
Cc1ccc(S(=O)(=O)NCC(=O)N/N=C/c2ccccc2O)cc1,-4%[10 µM],u,x,-5%,25µM*,-13%[9.22 µM]
Cc1ccc(-c2nnc(SCC(=O)Nc3ccc4c(c3)oc3ccccc34)n2C)c(Cl)c1,1%,4%,-10%,0%,1%,8%
COc1cc(/C=C/[N+](=O)[O-])ccc1OCc1cccc(C(=O)O)c1,-135%,28µM*,x,x,u,15%[9.22 µM]
CCOCCCNC(=O)C(NC(=O)c1ccc(NC(C)=O)cc1)c1ccccc1 (stereo unspecified),u,3%,1%,1%,8%,-9%
O=C(Nc1ccccc1OC(F)F)c1cc2c(s1)CCC2,24%[1.9 µM],u,-17%,7%,-23%,11%
O=c1c(-c2ccccc2)nc2cnc(N3CCNCC3)nc2n1C1CC1,-2%,u,u,x,x,x
SMILES,HTT cytoprotect,ALDH1A1 inh,HPGD block,CBFb-RUNX1 inh,KDM4E inh,HttQ103 aggreg
O=C(O)c1ccccc1N/N=C/c1c(Sc2nnnn2-c2ccccc2)nc2ccccn2c1=O,-3%[10 µM],2µM*,x,-12%,-4%,-23%[9.22 µM]
Cc1ccc(NC(=O)c2scc3c2CCCC3)cc1,x,-11%,-8%,u,u,-12%
CCn1c2ccccc2c2cc(/C=N/n3c(-c4cc(C)[nH]n4)n[nH]c3=S)ccc21,9%[10 µM],13µM*,x,-18%,-10%,-3%[9.22 µM]
COc1ccc(-c2c(C)n([O-])c3c([n+]2=O)CCCCC3)cc1OC,-6%,7%,x,10%,0%,-11%[9.22 µM]
COC(=O)c1cc2c(C)cc3ccc(C)cn3c-2c1C(=O)OC,18%,25µM*,-20%,-2%,u,-13%
O=C(CCNC(=O)Cn1ccc2ccccc2c1=O)NCc1ccc(F)cc1Cl,-47%,u,x,-1%,5%,4%
Cc1ccc2[nH]c(C)c(CC(=O)O)c2c1,1%,u,-9%,-1%,22µM*,9%
COc1ccc(OC)c(C(=O)COC(=O)C2CC3CCCC(C2)C3=O)c1 (stereo unspecified),-13%[10 µM],7.1µM*,-24%,8%,-5%,-2%
O=C1OCC/C1=C\c1ccc(O)cc1,-2%[10 µM],13%,x,2%,2%,-12%[9.22 µM]
CCOC(=O)c1c(N)sc2c1CCC(CC)C2 (stereo unspecified),-4%,u,u,3%,1%,-8%
COc1cccc(C2CC(c3c(-c4ccccc4)c4cc(Cl)ccc4[nH]c3=O)=NN2S(C)(=O)=O)c1OC (stereo unspecified),-31%,5µM*,-22%,0%,u,u
C(#Cc1ccccc1)C[N+]1(CC#Cc2ccccc2)CCCCC1,-44%[10 µM],-7%,x,-4%,-6%,-31%[9.22 µM]
C=CCn1c(SCC(=O)N2CCN(c3ccc(F)cc3)CC2)nnc1-c1ccco1,2%[10 µM],2%,-3%,2%,1%,4%
Cc1cc2nc(Sc3c([N+](=O)[O-])nc(C)n3Cc3ccccc3)[nH]c2cc1C,32%[10 µM],1.1µM*,-22%,-2%,1%,1%
CCOc1cc(C2Nc3cccc4cccc(c34)N2)ccc1O,6%,20µM*,-26%,-8%,3%,16%[9.22 µM]
Nc1ncnc(NCc2ccc(F)cc2)c1[N+](=O)[O-],-14%[10 µM],8%,x,5%,11%,u
